Results as given in the supplement of paper PMC13380429.

Test system: Vero E6 infected with SARS-CoV-2
Experiment: inhibition of SARS-CoV-2 cytopathic effect; higher = more antiviral protection, active = above 15
Conditions: 48 h

Measured: inhibition of SARS-CoV-2 cytopathic effect

CCOc1ccccc1-n1c(C(C)N2CCN(C(=O)COc3ccc(Cl)cc3)CC2)nc2ccccc2c1=O (stereo not given) [erastin]
inactive: 1 nM -2.42% | 8.33 nM -0.63% | 100 nM -0.86% | 833.33 nM -2.74% | 10000 nM 7.21%

Cc1nc(-c2cccnc2)sc1C(=O)Nc1ccccc1-c1cn2c(CN3CCOCC3)csc2n1
inactive: 1 nM -1.3% | 8.33 nM 1.11% | 100 nM 1.74% | 833.33 nM 0.18% | 10000 nM -2.05%

O=C(NCC1CCCCN1)c1cc(OCC(F)(F)F)ccc1OCC(F)(F)F (stereo not given) [flecainide]
inactive: 1 nM -1.39% | 8.33 nM 1.45% | 100 nM -0.28% | 833.33 nM 3.98% | 10000 nM -3.89%

OC[C@H]1O[C@@H](n2cnc3c(NC4CCCC4)ncnc32)[C@H](O)[C@@H]1O [N6-cyclopentyladenosine]
inactive: 1 nM 0.37% | 8.33 nM 0.93% | 100 nM 1.63% | 833.33 nM 4.59% | 10000 nM 1.5%

CCS(=O)(=O)N1CCN(c2ccc(Nc3ncc(C(N)=O)c(NC4CC4)n3)cc2)CC1
inactive: 1 nM -1.63% | 8.33 nM -0.99% | 100 nM -2.24% | 833.33 nM 2.08% | 10000 nM -5.53%

O=C(O)/C=C/c1ccc(-c2ccc(O)c(C34CC5CC(CC(C5)C3)C4)c2)cc1 [adarotene]
inactive: 1 nM -0.41% | 8.33 nM -0.4% | 100 nM 0.7% | 833.33 nM -4.11% | 10000 nM -6.23%

CCOC(=O)C1=C(C)NC(C)=C(C(=O)OC)C1c1cccc(Cl)c1Cl (stereo not given) [felodipine]
inactive: 1 nM 1.65% | 8.33 nM 3.36% | 100 nM 5.39% | 833.33 nM 4.84% | 10000 nM 1.57%

C[C@@H](N)[C@@H](O)c1ccccc1 [1S,2R-phenylpropanolamine]
inactive: 1 nM -1.52% | 8.33 nM -0.06% | 100 nM -0.95% | 833.33 nM -0.75% | 10000 nM 0.8%

CN(C)CCCN1c2ccccc2CCc2ccccc21 [imipramine]
inactive: 1 nM -4.38% | 8.33 nM 1.76% | 100 nM -1.33% | 833.33 nM -2.74% | 10000 nM -4.2%

COc1ccc(OC)c2c(=S)c3ccccc3[nH]c12
inactive: 1 nM 2.65% | 8.33 nM 4.64% | 100 nM 1.38% | 833.33 nM 1.44% | 10000 nM 2.75%

Clc1ccccc1C(c1ccccc1)(c1ccccc1)n1cccn1
inactive: 1 nM 2.55% | 8.33 nM 1.8% | 100 nM -0.74% | 833.33 nM 1.1% | 10000 nM 0.33%

C[S+]([O-])c1ccc(-c2nc(-c3ccc(F)cc3)c(-c3ccncc3)[nH]2)cc1 (stereo not given)
inactive: 1 nM -0.95% | 8.33 nM 1.29% | 100 nM -1.08% | 833.33 nM -1.33% | 10000 nM 4.9%

CN(C)c1nc(N)c(C(=O)Nc2cccnc2)nc1Cl
inactive: 1 nM 1.28% | 8.33 nM 4.72% | 100 nM -0.62% | 833.33 nM 4.15% | 10000 nM 0.82%

O=C1[C@@H]2[C@H]3CC[C@H](C3)[C@@H]2C(=O)N1CCCCN1CCN(c2ncccn2)CC1 [tandospirone]
inactive: 1 nM 2.41% | 8.33 nM 0.1% | 100 nM -0.17% | 833.33 nM 1.06% | 10000 nM 0.15%

CCCN(CCC)S(=O)(=O)c1ccc(C(=O)O)cc1 [probenecid]
inactive: 1 nM -0.75% | 8.33 nM -2.02% | 100 nM -2.27% | 833.33 nM -2.63% | 10000 nM -2.19%

C=CC(=O)N1CCC(Oc2cc3c(Nc4ccc(Cl)c(Cl)c4F)ncnc3cc2OC)CC1 [poziotinib]
inactive: 1 nM -7.08% | 8.33 nM -14.9% | 100 nM -15.1% | 833.33 nM -17.3% | 10000 nM -15.7%

CCCCc1ncc(/C=C(\Cc2cccs2)C(=O)O)n1Cc1ccc(C(=O)O)cc1 [eprosartan]
inactive: 1 nM -1.35% | 8.33 nM -0.99% | 100 nM -0.35% | 833.33 nM -0.6% | 10000 nM 2.22%

C[C@H](N)C(=O)O [L-alanine]
inactive: 1 nM 1.06% | 8.33 nM -0.48% | 100 nM 0.43% | 833.33 nM -0.48% | 10000 nM -4.52%

Cc1cc(=O)oc2c(C=O)c(O)ccc12
inactive: 1 nM 0.13% | 8.33 nM 2.74% | 100 nM 1.64% | 833.33 nM 2.83% | 10000 nM 6.12%

Cc1cc(C)cc(C(=O)N(C)[C@H](Cc2ccc(-c3ccccc3)cc2)C(=O)N[C@@H](Cc2c[nH]c3ccccc23)C(=O)O)c1
inactive: 1 nM 0.46% | 8.33 nM 3.13% | 100 nM 5.42% | 833.33 nM 0.47% | 10000 nM 1.98%
